Data as given in PubChem BioAssay AID720518 (National Center for Advancing Translational Sciences (NCATS), 2013).
Inconclusive results are not listed. Entries that show only a call come without a potency. Active and inactive are the calls of the source. Calls come from the whole dose curve.

Assay: qHTS for Inhibitors of Cell Surface uPA Generation: Wild-type Protective Antigen (WT-PrAg) Counterscreen for Cherry-picked Compounds
Details: cells, WT protective antigen toxicity counterscreen; series mostly up to 115 µM
In the case of `Cc1ccc(S(=O)(=O)Nc2nc(C)cc(N/N=C/c3ccc(O)cc3)n2)cc1`, the Potency is reported as “inactive”.
In the case of `COCCNC(=S)N(CCc1c(C)[nH]c2ccccc12)Cc1ccco1`, the Potency is reported as “inactive”.
With `C/C(=N\NC(=S)NC(C)C)c1ccc(Cl)s1` the Potency was “inactive”.
With `COc1ccc(-c2sc3ccccc3c2C#CCO)cc1` the Potency was “inactive”.
With `CCOc1ccc(C2(C)CC(=O)N(C)C2=O)cc1` (stereo not drawn) the Potency was “inactive”.
With `O=[N+]([O-])c1ccccc1C=NNC(=S)NN=Cc1ccccc1[N+](=O)[O-]` the Potency was “inactive”.
With `Cc1cc(/C=N/NC(=O)c2ccccc2F)c(C)n1-c1ccccc1` the Potency was “inactive”.
For `CC(=O)NC(=S)Nc1ccc([N+](=O)[O-])cc1C`, the Potency was “inactive”.
With `CCCC1=NN(C(=O)Cc2ccc(OC)cc2)C(O)(C(F)(F)F)C1` (stereo not drawn) the Potency was “inactive”.
For `CCc1ccc(OCC(=O)N(Cc2cccs2)C2CCS(=O)(=O)C2)cc1` (stereo not drawn), the Potency was “inactive”.
For `Cc1cc(NC(=O)COc2cccc([N+](=O)[O-])c2)no1`, the Potency was “inactive”.
For `Cc1ccc(N=C2SCCCN2C(=O)c2cccc(N3C(=O)CCC3=O)c2)cc1Cl`, the Potency was “inactive”.
In the case of `Fc1ccc(N2CCN(c3nc(CN4CCOCC4)nc4scc(-c5ccccc5)c34)CC2)cc1`, the Potency is reported as “inactive”.
With `Cc1ccc(C(=O)NC(=S)Nc2ccc3[nH]c(=O)[nH]c3c2)c(C)c1` the Potency was “inactive”.
In the case of `C=CCn1c(SCc2ccc(C(=O)NCCO)cc2)nc2ccccc2c1=O`, the Potency is reported as “inactive”.
With `CC(C)NCC1CCc2cc(CO)c([N+](=O)[O-])cc2N1` (stereo not drawn) the Potency was “inactive”.
In the case of `COc1ccc(CNCCC2(C(C)C)CCOC(C)(C)C2)cc1` (stereo not drawn), the Potency is reported as “inactive”.
For `CC(NC(=O)NC1CCCCC1)C(c1cccs1)N1CCN(C)CC1` (stereo not drawn), the Potency was “inactive”.
